Records with an inconclusive call do not appear. Activity calls are given as the source filed them. Unless noted, calls come from the whole dose curve; as a rule, active = well fitted curve in the direction sought with a large enough effect in the repeat runs; inconclusive = weak or mixed curves; inactive = no such curve, though single readings can be large; an effect the other way counts as inactive or inconclusive.
Tests used:
[1] = qHTS assay for small molecule agonists of the p53 signaling pathway (AID 651631; calls by dose curve; note: nearly all actives have a fitted effect of over 15% in size)
Summary of the method: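 HCT-116 p53RE-bla reporter line, 16 h compound treatment at 37 °C, then fluorescence after 2 h with B/G FRET substrate.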

[2] = qHTS assay for small molecules that induce genotoxicity in human embryonic kidney cells expressing luciferase-tagged ATAD5 (AID 651632); note: nearly all actives have a fitted effect of over 15% in size
Summary of the method: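 Concentration-response screen for ATAD5 upregulation in HEK293T luciferase reporter cells; 16 hr treatment at 37C, then luminescence after 30 min with Amplite at room temperature.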

[3] = qHTS assay for small molecule agonists of the p53 signaling pathway - cell viability (AID 651633; calls by dose curve;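 note: p53RE-bla HCT reporter cells with a stable beta-lactamase p53 reporter; series mostly up to about 83 µM; nearly all actives have a fitted effect of over 30% in size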)
Summary of the method: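 p53RE-bla cells were treated with compound for 16 hours at 37 C. Cytotoxicity was then measured as CellTiter-Glo luminescence after 30 min at room temperature.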

[4] = qHTS assay for small molecule disruptors of the mitochondrial membrane potential - cell viability (AID 720634; calls by dose curve;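 note: human HepG2 liver cancer cells; series mostly up to about 83 µM; nearly all actives have a fitted effect of over 20% in size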)
Summary of the method: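 In this qHTS format, HepG2 cells plated overnight were pinned with compound, incubated 1 hr, and assayed for ATP luminescence with CellTiter-Glo after m-MPI dye addition.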

[5] = qHTS assay for small molecule disruptors of the mitochondrial membrane potential (AID 720635)
Summary of the method: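 HepG2 cells exposed to compound 1 hr at 37C, then Mito-MPS dye 30 min. Ratio read of aggregate (540/590 nm) versus monomer (490/535 nm) fluorescence.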

[6] = qHTS assay to test for compound auto fluorescence at 590 nm (red) in HepG2 cells (AID 720674)
Summary of the method: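 Seeding: 2,000 HepG2 cells/well, MEM/10% FBS, overnight 37 C. Dosing: compound vs DMSO. Incubation: 1 hr, 37 C, 5% CO2. Read: fluorescence 540 ex/590 em, Rose Bengal sodium as red reference.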

[7] = qHTS assay to test for compound auto fluorescence at 535 nm (green) in HepG2 cells (AID 720675)
[8] = qHTS assay to test for compound auto fluorescence at 460 nm (blue) in HEK293 cells (AID 720678)
Summary of the method: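 Intrinsic compound fluorescence is recorded in live HEK293 cultures after overnight incubation at 37C, 5% CO2, using excitation 405 nm and emission 460 nm. Values are referenced to triamterene.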

[9] = qHTS assay to test for compound auto fluorescence at 590 nm (red) in HEK293 cells (AID 720679)
Summary of the method: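 Red autofluorescence, HEK293 cells: 2,000 cells/well; attach 4-5 hr 37C; add 23 nL cpd or DMSO; incubate o/n 37C 5% CO2; read Ex540/Em590; Rose Bengal sodium reference.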

[10] = qHTS assay to test for compound auto fluorescence at 535 nm (green) in HEK293 cells (AID 720680)
[11] = qHTS assay to test for compound auto fluorescence at 460 nm (blue) in HEK293 cell free culture (AID 720681)
Summary of the method: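 Compounds were added to cell-free DMEM with 10% FBS and fluorescence read directly. The blue channel used 405 nm excitation and 460 nm emission, with triamterene as the reference fluorophore.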

[12] = qHTS assay to test for compound auto fluorescence at 535 nm (green) in HEK293 cell free culture (AID 720682)
Summary of the method: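 Steps: dispense DMEM/10% FBS into empty wells; pin in compound or DMSO; measure fluorescence at 485/535 nm. Values are fluorescein equivalents.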

[13] = qHTS assay to test for compound auto fluorescence at 590 nm (red) in HEK293 cell free culture (AID 720683)
Summary of the method: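 Cell-free wells of DMEM with 10% FBS received compound, and intrinsic fluorescence was read at excitation/emission 540/590 nm. Values expressed as equivalence to Rose Bengal sodium.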

[14] = qHTS assay to test for compound auto fluorescence at 590 nm (red) in HepG2 cell free culture (AID 720684)
Summary of the method: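 Auto fluorescence equivalency versus Rose Bengal sodium, red channel Ex/Em 540/590 nm; compounds in cell-free MEM/10% FBS; DMSO vehicle control.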

[15] = qHTS assay to test for compound auto fluorescence at 460 nm (blue) in HepG2 cell free culture (AID 720685)
Summary of the method: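 Cell-free plates of MEM plus 10% FBS received 23 nL compound or DMSO vehicle; blue-channel (405/460 nm) intensity scored against triamterene as reference fluorophore.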

[16] = qHTS assay to test for compound auto fluorescence at 535 nm (green) in HepG2 cell free culture (AID 720686)
[17] = qHTS assay to test for compound auto fluorescence at 460 nm (blue) in HepG2 cells (AID 720687)
Summary of the method: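 HepG2 cells in MEM with 10% FBS, attached overnight at 37 C, were exposed to compound or DMSO for 1 hr at 37 C, 5% CO2. Blue fluorescence was read at 405/460 nm, with triamterene as reference fluorophore.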

[18] = biological target: Glucocorticoid receptor (Homo sapiens) (UniProt P04150); assay: qHTS assay to identify small molecule agonists of the glucocorticoid receptor (GR) signaling pathway (AID 720691; active = well fitted activation curve with a large enough effect in the signal ratio in the repeat runs, not every such curve was filed as active; the % refers to the signal ratio)
Summary of the method: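 Measures GR pathway activation through a GRE-beta-lactamase reporter stably integrated in HeLa cells, with 18 h compound treatment at 37 C and fluorescence detection using a FRET substrate.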

[19] = biological target: Glucocorticoid receptor (Homo sapiens) (UniProt P04150); assay: qHTS assay to identify small molecule antagonists of the glucocorticoid receptor (GR) signaling pathway (AID 720692; active = well fitted inhibition curve with a large enough effect in the signal ratio in the repeat runs, not every such curve was filed as active; the % refers to the signal ratio)
Summary of the method: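 Tox21 10K library screened in concentration-response for blockade of dexamethasone (5 nM final)-induced GRE-bla reporter activity in HeLa cells; 18 h treatment, fluorescence read.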

[20] = qHTS assay for small molecules that induce genotoxicity in human embryonic kidney cells expressing luciferase-tagged ATAD5 - cell viability (AID 651634; calls by dose curve; note: nearly all actives have a fitted effect of over 25% in size)
Summary of the method: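 15.5 hr compound or vehicle exposure of HEK293T cells expressing luciferase-tagged ATAD5 at 37C; live-cell protease activity is read by fluorescence after 30 min of CellTiter-Fluor.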

Measured: Potency

Glucocorticoid receptor (Homo sapiens), sequence (P04150 whole entry, looked up): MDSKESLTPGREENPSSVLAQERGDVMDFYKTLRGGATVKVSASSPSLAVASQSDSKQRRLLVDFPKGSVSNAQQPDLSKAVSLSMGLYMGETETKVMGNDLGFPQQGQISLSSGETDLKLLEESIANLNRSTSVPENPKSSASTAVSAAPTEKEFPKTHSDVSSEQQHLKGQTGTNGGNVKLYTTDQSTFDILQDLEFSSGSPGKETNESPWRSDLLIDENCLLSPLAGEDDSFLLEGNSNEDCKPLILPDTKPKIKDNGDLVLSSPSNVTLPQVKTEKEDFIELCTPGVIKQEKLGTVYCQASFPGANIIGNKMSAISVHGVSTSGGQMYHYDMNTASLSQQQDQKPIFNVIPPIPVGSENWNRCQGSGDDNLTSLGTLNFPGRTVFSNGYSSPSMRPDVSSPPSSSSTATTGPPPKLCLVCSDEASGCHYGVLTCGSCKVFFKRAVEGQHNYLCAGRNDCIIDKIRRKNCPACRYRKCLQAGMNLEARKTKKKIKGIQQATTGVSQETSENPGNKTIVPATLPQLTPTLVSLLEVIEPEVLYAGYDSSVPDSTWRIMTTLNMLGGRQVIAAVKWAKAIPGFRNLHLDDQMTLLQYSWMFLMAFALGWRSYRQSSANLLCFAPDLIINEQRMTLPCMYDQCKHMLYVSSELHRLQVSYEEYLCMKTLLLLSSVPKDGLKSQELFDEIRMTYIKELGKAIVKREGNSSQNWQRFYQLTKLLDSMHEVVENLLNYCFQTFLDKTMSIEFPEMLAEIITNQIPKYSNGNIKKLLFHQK

O=C(Cn1ccnc1[N+](=O)[O-])NCc1ccccc1
not listed: [19] | [20]
inactive: all other assays above

CCCCOC(=O)C(C)O (centres undefined)
not listed: [15] | [20]
inactive: all other assays above

CC(=O)C1C(=O)C=C(C)OC1=O (centres undefined)
not listed: [5] | [11] | [20]
inactive: all other assays above

CC(C)=CCC[C@@](C)(O)[C@H]1CC=C(C)CC1
not listed: [4]
inactive: all other assays above

CCCCSCCCC
not listed: [3] | [19]
inactive: all other assays above

CCCCCCCCCCOC(C)=O
not listed: [3] | [11] | [13] | [15] | [19]
inactive: all other assays above

N#CCC(=O)NN
not listed: [3]
inactive: all other assays above
